Only some compounds are listed: those with a hit (about 7.5% of all), similar ones and a draw of the others.
SMN2 splice enh = increases expression of the SMN2 splice variant. HEK293 SMN2-luciferase splicing reporter, luminescence, 30-36 h. Potency, µM (highest dose often 46.1 µM), inactives show top-dose activity change, positive = activation, hits mostly activators. actives 2.8% (n = 210,000). AID 1458; further: % of control where 0% means no effect; nearly all actives have a fitted effect of over 55% in size
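qHTS luciferase splicing reporter: luminescence rises when SMN2 exon 7 is included in transfected HEK293 cells. Compound exposure lasted 30-36 h at 37C, with 4.5 mM final sodium butyrate as control, followed by a ONE-Glo read.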
NPC1 prom act = NPC1 promoter activation; Potency, µM (titrated, usually from 9.22 µM), without a hit: at the highest dose activation, usual class: activators; actives 2.4% (n = 320,000); Huh7 NPC1 promoter luciferase reporter, 24 h; further: % of control where 0% means no effect; nearly all actives have a fitted effect of over 60% in size
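In 1536-well qHTS, Huh7 cells harboring an NPC1 promoter–luciferase construct received compound for 24 h; activation was quantified by luminescence following luciferase reagent addition.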
Rab9 prom act = Rab9 promoter activation; Huh7 Rab9 promoter-luciferase reporter, luminescence, 24 h; Potency, µM (titrated, usually from 9.22 µM), for inactives: at the highest dose activation, negative = inhibition, usual class: activators; actives 2.8% (n = 320,000); AID 485297; further: % of control where 0% means no effect; nearly all actives have a fitted effect of over 60% in size
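Steps: seed 1500 Huh7 Rab9-luc cells per well, rest 2 h at 37 °C; add compound in DMSO; incubate 24 h; add luciferase reagent, 10 min ambient; read luminescence.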
FLuc modulator = counter-screen for miR-21 project: firefly luciferase inhibitors or activators | P08659 | purified FLuc, Km substrates, luminescence inhibition | Potency, µM (series often up to 57.5 µM), for the others: top-dose activity change, negative = inhibition, usual class: inhibitors | actives 6.9% (n = 360,000) | AID 588342;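 further: plate controls were vehicle for no effect and reference inhibitor for full effect; nearly all actives have a fitted effect of over 55% in size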
Target sequence (P08659 whole entry, looked up): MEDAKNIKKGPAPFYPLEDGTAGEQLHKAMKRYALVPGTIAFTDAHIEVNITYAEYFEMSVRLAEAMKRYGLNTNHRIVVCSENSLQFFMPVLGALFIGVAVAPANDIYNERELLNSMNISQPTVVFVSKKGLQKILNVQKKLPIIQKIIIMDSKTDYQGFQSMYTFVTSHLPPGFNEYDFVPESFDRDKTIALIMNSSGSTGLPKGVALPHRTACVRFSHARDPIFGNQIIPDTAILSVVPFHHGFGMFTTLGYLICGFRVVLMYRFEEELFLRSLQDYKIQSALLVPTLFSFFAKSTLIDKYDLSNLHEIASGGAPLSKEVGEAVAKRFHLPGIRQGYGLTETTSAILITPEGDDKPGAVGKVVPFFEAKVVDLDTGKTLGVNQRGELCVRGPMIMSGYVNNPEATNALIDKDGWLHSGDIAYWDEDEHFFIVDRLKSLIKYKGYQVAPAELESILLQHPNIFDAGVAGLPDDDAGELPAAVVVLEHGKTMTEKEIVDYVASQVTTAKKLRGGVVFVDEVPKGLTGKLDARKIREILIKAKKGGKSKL
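Biochemical qHTS of compounds, final roughly 60 µM downward over six points, against 10 nM purified firefly luciferase using Km concentrations of substrates (10 uM D-luciferin, 10 uM ATP) in Tris acetate pH 7.5 buffer; luminescence output.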
ELG1 genotox = genotoxicity induction in ELG1-luciferase HEK293T cells; HEK293T ELG1-luciferase reporter, luminescence, 16 h; Potency, µM (top dose mostly 46 µM), for the others: at the highest dose activity change, positive = activation, most hits filed as activators; actives 1.3% (n = 330,000); further: % of control where 0% means no effect; nearly all actives have a fitted effect of over 60% in size
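Quantitative HTS format in 1536-well plates. HEK293T ELG1-luciferase reporter cells receive test compound and are incubated 16 hr at 37 °C, 5% CO2; ONE-Glo added, 30 min room temperature, then luminescence read.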
KinaseGlo FLuc = blocks Kinase-Glo luciferase, a counter-screen artifact; actives 0.28% (n = 200,000); Kinase-Glo luciferase, ATP luminescence, 8 min; Potency, µM (doses to about 38.3 µM), without a hit: top-dose activity change, negative = inhibition, usual class: inhibitors; Q27757; further: on the % scale 0 is the no-effect control and ±100 the full control effect; nearly all actives have a fitted effect of over 60% in size
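Light output from Kinase-Glo luciferase with luciferin and 10 uM ATP in 50 mM imidazole pH 7.2, KCl, MgCl2, Tween 20, BSA; compound pin-delivered, 8-min ambient incubation, then luminescence read.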
* hit, by the source's call; ? = inconclusive; . = no result given; [ ] = remark or other dose. The call rests on the fitted dose curve; in most records, active means well fitted curve in the direction sought with a large enough effect; inconclusive means small, poorly fitted or top-dose-only effect, or another doubt; inactive means no such curve, though single readings can be large; an effect the other way counts as inactive or inconclusive. Potency means the concentration at half of the fitted maximal effect.

SMILES | SMN2 splice enh | NPC1 prom act | Rab9 prom act | FLuc modulator | ELG1 genotox | KinaseGlo FLuc
O=C(CSc1ncccn1)N/N=C/c1ccc2c(c1)OCO2 | . | 26.2% | ? | 10.7µM* | ? | .
Cc1nn(CC(=O)NC(C)c2ccccc2)c(=O)c2cc3occc3n12 (stereo unspecified) | -2.0% | . | . | -4.8% | . | .
COc1cccc(N/C=C/c2onc(C)c2[N+](=O)[O-])c1 | ? | ? | 2.51µM* | -2.8% | ? | -0.1%
COc1ccc(CNc2ncncc2-c2ccc3c(c2)OCO3)c(OC)c1 | -1.1% | . | . | . | . | 1.4%
CC(C)C(=O)Nc1ccccc1C(=O)OCc1cc(=O)n2nc(C3CC3)sc2n1 | . | . | . | 0.6% | . | .
O=C(NCc1ccccc1)c1ccc(CS(=O)(=O)c2c(Cl)cccc2Cl)o1 | -8.1% | . | . | -3.0% | . | .
CCc1nc(SCC(=O)c2cccs2)c2oc3ccccc3c2n1 | -25.5% | 0.1% | 18.2% | 10.7µM* | -4.4% | -3.5%
Cc1ccc(OCC(=O)O/N=C(\N)c2ccccn2)cc1C | . | 2.24µM* | ? | 12µM* | 8.2µM* | .
O=C(Nc1cccnc1)c1ccc(COc2ccccc2Cl)o1 | -30.1% | -0.4% | -0.2% | ? | 0.7% | -1.6%
O=C(O)CCSc1nnc(-c2ccc3c(c2)OCO3)o1 | -29.3% | -9.7% | -10.2% | 13.5µM* | -2.6% | -19.6%
CC1(c2ccccc2)NC(=O)N(CC(=O)Nc2cccc(/C=C/c3ccccn3)c2)C1=O (stereo unspecified) | . | -0.4% | 10.4% | 19µM* | -7.6% | .
COc1cc(NC(=O)c2cccs2)ccc1NC(=O)c1ccco1 | 11.2µM* | 29.6% | ? | ? | 18.4µM* | -1.9%
Cc1cc(C)c2c(-n3cccc3)c(C(=O)NNS(=O)(=O)c3ccccc3)sc2n1 | -11.8% | 0.7% | -3.3% | -0.5% | 0.1% | -3.1%
COc1ccccc1-c1ccc(SCc2ccccc2F)nn1 | 27.6% | 27.3% | ? | 13.5µM* | 18.2% | 1.7%
COc1ccc(CCNC(=O)C2CCCN(c3nn4c(=O)cc(C)nc4s3)C2)cc1OC (stereo unspecified) | 9.0% | 6.5% | -2.1% | -3.1% | -3.2% | -0.1%
O=C(Nc1ccc(F)c(Cl)c1)N1CCC(CN2CCOCC2)CC1 | . | . | . | -5.5% | . | .
Cc1cccc(NC(=O)C(=O)NCC(c2cccnc2)N2CCN(Cc3ccccc3)CC2)c1 (stereo unspecified) | . | . | . | -2.2% | . | .
COc1cccc(OC(=O)CSc2nnc(-c3ccc4c(c3)OCO4)o2)c1 | . | . | . | -5.4% | . | .
Cc1ccc(CNC(=O)Cn2ncn3cccc3c2=O)cc1 | . | ? | 2.51µM* | 13.5µM* | ? | .
COC(=O)c1cc2oc3ccccc3c2n1Cc1nc(-c2ccc(Cl)cc2)oc1C | 2.5% | . | . | 4.0% | . | .
COc1ccc(C(=O)NCCSc2ccccn2)cc1 | 2.82µM* | 0.708µM* | 0.398µM* | 2.13µM* | 1.03µM* | -0.2%
Cc1cc(C(=O)NCc2ccco2)on1 | -1.6% | -0.2% | 6.4% | 9.7% | -0.9% | 2.7%
Clc1cccc(-c2nnc(-c3ccccc3)o2)c1 | 12.6µM* | 1.41µM* | 0.891µM* | 1.51µM* | 1.16µM* | -24.6%
COc1cc(/C=C2/C(=O)N(c3ccccc3)N=C2C)ccc1OS(=O)(=O)c1ccccc1 | 7.8% | 0.9% | 1.0% | -16.0% | 3.0% | 0.5%
COc1ccc(S(=O)(=O)N(CC(=O)Nc2cccc(C)c2)c2ccc(C)cc2)cc1OC | . | . | . | -2.9% | . | .
SMILES | SMN2 splice enh | NPC1 prom act | Rab9 prom act | FLuc modulator | ELG1 genotox | KinaseGlo FLuc
O=C(CCN1C(=O)/C(=C/c2ccc3c(c2)OCO3)SC1=S)Nc1cccc(C(=O)O)c1 | . | 10.2% | 0.2% | 21.3µM* | 1.9% | .
Cc1cc(C(=O)N/N=C/C=C/c2ccc3c(c2)OCO3)n[nH]1 | -13.3% | 1.0% | 5.7% | 15.1µM* | 5.2% | -4.6%
COc1cc(C)ccc1OCC(=O)Nc1ccc2c(c1)OCO2 | . | ? | 2.82µM* | 7.57µM* | ? | .
COc1cccc(CCNC(=O)c2ccc(Cn3c(SCc4ccccc4)nc4cccnc43)cc2)c1 | -16.8% | . | . | 9.53µM* | . | .
O=C(CSC1=NCCS1)N1CCc2ccccc21 | ? | ? | 3.98µM* | 13.5µM* | 8.2µM* | -5.0%
Nc1ccc2nc(NC(=O)C3CCCCC3)sc2c1 | 14.1µM* | ? | 4.47µM* | 6.75µM* | 20.6µM* | -4.4%
CCc1ccc(C2=NN(S(C)(=O)=O)C(c3cccs3)C2)cc1 (stereo unspecified) | 10µM* | 1µM* | 1.58µM* | 2.39µM* | 3.26µM* | 12.6µM*
COc1ccccc1CNC(=O)COc1cc(=O)n(C)c2ccccc12 | -0.2% | . | . | -6.7% | . | .
COc1cc(NC(=O)c2ccc3c(c2)OCCO3)ccc1NC(=O)c1ccccc1Cl | . | 10.0% | -0.6% | -2.3% | 12.1% | .
CC(=O)Nc1ccc(S(=O)(=O)Nc2nc3ccccc3nc2Nc2ccc(S(N)(=O)=O)cc2)cc1 | 4.6% | 0.1% | -1.2% | ? | 1.2% | 1.3%
CCOc1ccc(OCc2ccc(C(=O)NN)o2)cc1 | . | 0.398µM* | ? | ? | ? | .
CCOc1ccc(NC(=O)c2cnn3c2NC(c2ccccc2)=CC3c2cccc(OC)c2OC)cc1 (stereo unspecified) | . | . | . | -1.7% | . | .
Cc1ccc(NC2Sc3ccccc3NC2=O)cc1Cl (stereo unspecified) | . | -0.1% | 0.1% | 19µM* | -0.5% | .
CCC(=O)C1CCCN(C(=O)CCc2nnc(-c3ccc4c(c3)OCO4)o2)C1 (stereo unspecified) | . | 13.6% | ? | ? | ? | .
CC(=O)c1cccc(NC(=O)COC(=O)COc2ccccc2C)c1 | 4.5% | -3.0% | -3.0% | -8.3% | 0.2% | -0.2%
COc1ccc2c(c1)oc(=O)c1ccccc12 | 0.8% | -4.2% | 6.5% | ? | 16.0% | 0.9%
O=C(COc1ccc(Cl)cc1Cl)Nc1cccnc1 | -9.3% | 17.9% | -4.6% | 6.75µM* | ? | -2.7%
CN(C)c1ccc(NC(=O)c2ccc(COc3cccc(Cl)c3)o2)cc1 | -4.5% | 19.9% | 28.6% | 9.53µM* | ? | -5.1%

Bioassay records from PubChem.
